Records with an inconclusive call do not appear. Entries that show only a call come without a potency. Active and inactive are the calls of the source. Calls come from the whole dose curve; as a rule, active = well fitted inhibition curve with a large enough effect; inconclusive = small, poorly fitted or top-dose-only effect; inactive = flat fitted curve, though single readings scatter.
Potency is the fitted concentration of half-maximal effect.

The test system of the first assay is GB4. Briefly: qHTS profiling for inhibitors of Plasmodium falciparum proliferation (AID 504749). Note: nearly all actives have a fitted effect of over 60% in size. The note with it: P. falciparum in erythrocytes, SYBR Green DNA, 72 h; series mostly up to 28.7 µM. The gist of the method:
(§1)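 P. falciparum-infected erythrocytes (0.3% parasitemia, 2.5% hematocrit final) were exposed to compounds for 72 h at 37 C in 5% CO2, then lysed with SYBR Green buffer overnight at room temperature; parasite DNA fluorescence was normalized to artemisinin and DMSO controls.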
A general note: In qHTS, concentration-response curves come from the screen itself.
In the case of `CC(C)(C)CC(C)(C)c1ccc(O)c(-n2nc3ccccc3n2)c1`, the Potency is 16.9 µM (active).
In the case of `CNCCCCOc1ccccc1Cc1ccccc1`, the Potency was 1.69 µM (active).
Take `Oc1c(Cl)cc(Cl)c(Cl)c1Cc1c(O)c(Cl)cc(Cl)c1Cl`: the Potency is 15.1 µM (active).
Take `CN(C)CCN1C(=O)c2ccccc2N(C)c2ccccc21`: the Potency was 9.53 µM (active).
The same measure, in the same setting: with `CCN(CC)CCOc1ccc2c(c1)C(=O)c1cc(OCCN(CC)CC)ccc1-2` the figure was 12 µM (active).
In the case of `Cc1cc2c(OCC(CNC(C)(C)C)OC(=O)c3ccccc3)cccc2[nH]1` (configuration not stated), the Potency is 10.7 µM (active).
Still for that read-out and setting: with `CN1CCN(c2c(F)cc3c(=O)c(C(=O)O)cn4c3c2SCC4)CC1` the entry was “inactive”; with `CC(C)(Cc1c[nH]c2ccccc12)NCC(O)COc1ccccc1C#N` (configuration not stated), 9.53 µM (active).
Same read-out and setting: with `O=C(CN1CCN(Cc2ccc3c(c2)OCO3)CC1)N1c2ccccc2Sc2ccccc21` the figure was 12 µM (active).
Still for that read-out and setting: under `C#C[C@]1(OC(C)=O)CC[C@H]2[C@@H]3CCC4=C/C(=N/O)CC[C@@H]4[C@H]3CC[C@@]21CC` stands “inactive”; under `OC(C#CCN1CCCC1)(c1ccccc1)c1ccccc1`, 6.75 µM (active).

In the next assay the test system is HB3. The description is as above. The note with it: P. falciparum in erythrocytes, SYBR Green DNA, 72 h; series mostly up to 28.7 µM. The method, boiled down: as §1
Turning to `CC(C)(C)CC(C)(C)c1ccc(O)c(-n2nc3ccccc3n2)c1`, the Potency was 11.2 µM (active).
For the compound `CC(C)=CCOc1ccc(/C=C/C(=O)c2ccc(OCC=C(C)C)cc2OCC(=O)O)cc1`, the Potency entry is “inactive”.
With `CN1CCN(C2=Nc3cc(F)ccc3Cc3ccccc32)CC1`, the Potency entry is “inactive”.
Same read-out and setting: with `NCCNc1cccc2ccccc12` the entry was “inactive”; with `CNCCCCOc1ccccc1Cc1ccccc1`, “inactive”.
Same read-out and setting: under `O=S(c1cc(Cl)cc(Cl)c1O)c1cc(Cl)cc(Cl)c1O` stands 0.0032 µM (active); under `CO[C@]12C[C@@H](COC(=O)c3cncc(Br)c3)CN(C)[C@@H]1Cc1cn(C)c3cccc2c13`, “inactive”; under `CN1CCN(c2cc3c(cc2F)c(=O)c(C(=O)O)cn3-c2ccc(F)cc2)CC1`, “inactive”.
Still for that read-out and setting: under `CCOCCn1c(N2CCCN(C)CC2)nc2ccccc21` stands “inactive”; under `CN(C)CCN1C(=O)c2ccccc2N(C)c2ccccc21`, “inactive”; under `CN(C)CCOC(c1ccc(Cl)cc1)c1ccccn1` (configuration not stated), “inactive”.
For `CCN(CC)CCOc1ccc2c(c1)C(=O)c1cc(OCCN(CC)CC)ccc1-2`, the Potency is 11.2 µM (active).
Same read-out and setting: with `COc1ccc(C(=O)c2ccccc2)c(O)c1` the figure was 10 µM (active); with `CCN(CC)CCOC(=O)C1(c2ccccc2)CCCC1`, “inactive”.
As to `O=C(O)CCc1nc2ccccc2[nH]1`, the Potency is 0.0089 µM (active).
For `NC(=O)C1(N2CCCCC2)CCN(CCCC(=O)c2ccc(F)cc2)CC1`, the Potency entry was “inactive”.
For the compound `O=C(NC1CCN(CCc2c[nH]c3ccccc23)CC1)c1ccccc1`, the Potency entry was “inactive”.
On the same count and under the same terms, under `CCC(C(=O)OCCOCCN(CC)CC)c1ccccc1` (configuration not stated) stands “inactive”.
Regarding `CN1CCN(c2c(F)cc3c(=O)c(C(=O)O)cn4c3c2SCC4)CC1`, the Potency entry is “inactive”.
For `CCN(CC)CCOc1ccccc1C(=O)CCc1ccccc1`, the Potency entry was “inactive”.
In the case of `CN1CCN(C2=Nc3ccccc3Sc3ccc(Cl)cc32)CC1`, the Potency entry is “inactive”.
Consider `CC1CCc2c(N3CCC(O)CC3)c(F)cc3c(=O)c(C(=O)O)cn1c23` (configuration not stated), for which the Potency entry is “inactive”.
On the same count and under the same terms, with `O=[N+]([O-])c1cccc(S(=O)(=O)NCCNS(=O)(=O)c2cccc([N+](=O)[O-])c2)c1` the entry was “inactive”; with `CN1CCC(OC(c2ccccc2)c2ccccc2)CC1`, “inactive”; with `C#C[C@]1(OC(C)=O)CC[C@H]2[C@@H]3CCC4=C/C(=N/O)CC[C@@H]4[C@H]3CC[C@@]21CC`, “inactive”.
With `OC(C#CCN1CCCC1)(c1ccccc1)c1ccccc1`, the Potency result is “inactive”.

These data come from PubChem BioAssay (NCATS).
